According to PubChem BioAssay AID1159580 (chemical genetic matrix, 2015):
Where “and” joins values, the source holds several entries; their conditions need not be identical. Equal values may be shown once. Screen size: about 5,500 compounds; about 2,000 (36%) were called active. Another 18% or so got no clear call; they are omitted. Cut-off read from the data, not from the text of the source: active = normalized growth mostly below about 0.91 (no sharp cut-off); inconclusive = no clear call, values can overlap the other calls; inactive = mostly above about 0.92. Some of the results follow.

Assay: chemical genetic growth profiling, strain panel (AID 1159580);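 note: tested at 20 µM; growth read once vehicle control cultures reached saturation at 30 °C; 1 = growth at the plate median or of vehicle wells; lower values mean less growth of the strain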
Settings: S. cerevisiae deletion strains, growth OD

Measured: normalized growth

CC(Oc1ccccc1)C(=O)N[C@@H]1C(=O)N2[C@@H]1SC(C)(C)[C@@H]2C(=O)O (some centres not stated)
inactive: locus YAL013W, strain DEP1, active compounds read low 1.01 | locus YAL021C, strain ccr4, active compounds read low 1 | locus YAL026C, strain drs2, active compounds read low 1.01 | locus YAL030W, strain snc1, active compounds read low 0.987 | locus YBL061C, strain skt5, active compounds read low 1 | locus YBR009C, strain hhf1, active compounds read low 0.997 | locus YBR021W, strain FUR4, active compounds read low 0.999 | locus YBR023C, strain chs3, active compounds read low 0.998 | locus YBR171W, strain sec66, active compounds read low 0.984 | locus YBR229C, strain ROT2, active compounds read low 1.01 | locus YBR231C, strain swc5, active compounds read low 0.995 | locus YBR279W, strain paf1, active compounds read low 1.01 | locus YCL011C, strain gbp2, active compounds read low 0.988 | locus YCL016C, strain dcc1, active compounds read low 0.988 | locus YCL029C, strain bik1, active compounds read low 1.04 | locus YCL061C, strain MRC1, active compounds read low 0.998 | locus YCL069W, strain vba3, active compounds read low 0.981 | locus YCR088W, strain abp1, active compounds read low 0.995 | locus YDL005C, strain med2, active compounds read low 0.999 | locus YDL035C, strain GPR1, active compounds read low 1.01 | locus YDL040C, strain nat1, active compounds read low 0.995 | locus YDL074C, strain BRE1, active compounds read low 1.01 | locus YDL101C, strain DUN1, active compounds read low 1.02 | locus YDL134C, strain PPH21, active compounds read low 1.02 | locus YDL185W, strain tfp1, active compounds read low 1.02 | locus YDL192W, strain arf1, active compounds read low 1.02 | locus YDR001C, strain nth1, active compounds read low 0.994 | locus YDR069C, strain doa4, active compounds read low 1 | locus YDR101C, strain arx1, active compounds read low 1.01 | locus YDR137W, strain rgp1, active compounds read low 1 | locus YDR150W, strain NUM1, active compounds read low 1.01 | locus YDR159W, strain sac3, active compounds read low 1.02 | locus YDR162C, strain NBP2, active compounds read low 1.02 | locus YDR195W, strain ref2 1 | locus YDR297W, strain sur2, active compounds read low 0.994 | locus YDR318W, strain mcm21, active compounds read low 1.03 | locus YDR334W, strain swr1, active compounds read low 0.995 | locus YDR335W, strain msn5, active compounds read low 0.996 | locus YDR388W, active compounds read low 1.02 | locus YDR392W, strain spt3, active compounds read low 0.947 | locus YDR502C, strain sam2, active compounds read low 1.01 | locus YEL003W, strain gim4, active compounds read low 0.993 | locus YEL037C, strain rad23, active compounds read low 0.997 | locus YEL061C, strain CIN8 (second series), active compounds read low 0.988 | locus YEL061C, strain CIN8, active compounds read low 1.01 | locus YER015W, strain faa2, active compounds read low 1 | locus YER016W, strain bim1, active compounds read low 1 | locus YER110C, active compounds read low 1.03 | locus YER111C, strain swi4, active compounds read low 1.01 | locus YER155C, strain BEM2 (second series), active compounds read low 0.994 | locus YER155C, strain BEM2, active compounds read low 0.998 | locus YER167W, strain BCK2, active compounds read low 1.01 | locus YFR010W, strain ubp6, active compounds read low 0.997 | locus YGL078C, strain dbp3, active compounds read low 1.02 | locus YGL086W, strain mad1, active compounds read low 1.01 | locus YGL167C, strain pmr1, active compounds read low 0.999 | locus YGL173C, strain kem1, active compounds read low 1.01 | locus YGL227W, strain vid30, active compounds read low 0.988 | locus YGL240W, strain doc1, active compounds read low 1 | locus YGL248W, strain PDE1, active compounds read low 1.01 | locus YGL253W, strain hxk2, active compounds read low 0.994 | locus YGR078C, strain PAC10, active compounds read low 1.01 | locus YGR135W, strain pre9, active compounds read low 1.02 | locus YGR229C, strain SMI1, active compounds read low 0.999 | locus YGR252W, strain gcn5, active compounds read low 0.994 | locus YHR013C, strain ard1, active compounds read low 0.984 | locus YHR027C, strain rpn1, active compounds read low 0.999 | locus YHR030C, strain SLT2, active compounds read low 1.01 and 1.04 | locus YHR079C, strain IRE1 (second series), active compounds read low 1.02 | locus YHR079C, strain IRE1, active compounds read low 0.999 | locus YHR094C, strain hxt1, active compounds read low 1.02 | locus YHR129C, strain ARP1, active compounds read low 1.01 | locus YHR142W, strain chs7, active compounds read low 0.979 | locus YHR200W, strain rpn10, active compounds read low 1.02 | locus YIL066C, strain RNR3, active compounds read low 1.01 | locus YIL073C, strain SPO22, active compounds read low 1.06 | locus YIL125W, strain kgd1, active compounds read low 1.01 | locus YIR030C, strain dcg1, active compounds read low 1.02 | locus YJL092W, strain hpr5, active compounds read low 0.993 | locus YJL095W, strain BCK1 (second series), active compounds read low 0.995 | locus YJL095W, strain BCK1, active compounds read low 1.04 | locus YJL115W, strain asf1, active compounds read low 0.999 | locus YJL129C, strain trk1, active compounds read low 1 | locus YJL134W, strain LCB3, active compounds read low 1.01 | locus YJL154C, strain vps35, active compounds read low 0.991 | locus YJL164C, strain tpk1, active compounds read low 0.999 | locus YJL166W, strain qcr8, active compounds read low 0.986 | locus YJL168C, strain set2, active compounds read low 1.02 | locus YJL187C, strain SWE1 (second series), active compounds read low 1.02 | locus YJL187C, strain SWE1, active compounds read low 0.997 | locus YJR043C, strain POL32, active compounds read low 1.01 | locus YJR066W, strain TOR1, active compounds read low 0.966
